# Data as given in paper PMC7862700, “An all-to-all approach to the identification of sequence-specific readers for epigenetic DNA modifications on cytosine”.
# Experiments:
# Experiment in all cases: DAPPL (digital affinity profiling via proximity ligation, sequencing); 10 mM Tris-HCl pH 7.5, 50 mM NaCl, 1 mM DTT, 4% glycerol, room temperature, 30 min; GST-TFs on glutathione beads, 16-mer random dsDNA library, 0.1% formaldehyde crosslink after washing; high values mean tight binding
# Conditions in all cases: protein: recombinant; tags: N-terminal GST; dsDNA, one strand shown
# FLI1 = target: T1, FLI1 (Homo sapiens, UniProt Q01543 1-452)
# T1 sequence: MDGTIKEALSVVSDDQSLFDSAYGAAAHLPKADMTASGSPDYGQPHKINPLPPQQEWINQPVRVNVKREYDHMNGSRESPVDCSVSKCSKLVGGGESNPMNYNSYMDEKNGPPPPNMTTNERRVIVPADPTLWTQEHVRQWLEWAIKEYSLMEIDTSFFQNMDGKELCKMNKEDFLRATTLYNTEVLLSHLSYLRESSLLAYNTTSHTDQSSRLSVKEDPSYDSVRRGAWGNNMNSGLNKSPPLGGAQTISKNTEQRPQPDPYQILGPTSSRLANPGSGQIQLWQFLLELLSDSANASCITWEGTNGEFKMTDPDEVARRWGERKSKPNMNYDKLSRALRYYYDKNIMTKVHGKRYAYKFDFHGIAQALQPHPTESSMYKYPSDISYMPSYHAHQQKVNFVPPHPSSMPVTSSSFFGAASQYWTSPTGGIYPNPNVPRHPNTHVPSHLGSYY
# How it was run: (§1)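 Human transcription factors were made in yeast as GST fusions, captured on glutathione beads and barcoded with DNA. With a tag-only sample included, the pool was incubated with 200 nmole of a random double-stranded 16-mer DNA library in Tris/NaCl/DTT/glycerol buffer at room temperature for 30 min, then crosslinked with 0.1% formaldehyde after washing, ligated by proximity, amplified and sequenced. For binding signal, each hexamer's read frequency for a factor is divided by its frequency for the tag-only sample.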
# ELK1 = target: T2, ELK1 (Homo sapiens, UniProt P19419 1-428)
# T2 sequence: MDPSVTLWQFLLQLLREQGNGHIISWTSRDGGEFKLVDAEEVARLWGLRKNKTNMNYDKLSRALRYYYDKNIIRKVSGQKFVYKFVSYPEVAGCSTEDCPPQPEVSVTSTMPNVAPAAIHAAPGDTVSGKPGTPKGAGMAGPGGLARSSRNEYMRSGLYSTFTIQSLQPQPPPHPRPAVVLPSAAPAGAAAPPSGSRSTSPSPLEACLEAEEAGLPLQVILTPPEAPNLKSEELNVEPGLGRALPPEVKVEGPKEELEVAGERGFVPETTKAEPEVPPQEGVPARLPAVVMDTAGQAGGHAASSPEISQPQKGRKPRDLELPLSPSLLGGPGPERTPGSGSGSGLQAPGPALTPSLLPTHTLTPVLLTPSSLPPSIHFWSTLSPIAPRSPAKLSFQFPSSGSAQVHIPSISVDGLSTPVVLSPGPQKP
# How it was run: as §1
# GABPA = target: T3, GABPA (Homo sapiens, UniProt Q06546 1-454)
# T3 sequence: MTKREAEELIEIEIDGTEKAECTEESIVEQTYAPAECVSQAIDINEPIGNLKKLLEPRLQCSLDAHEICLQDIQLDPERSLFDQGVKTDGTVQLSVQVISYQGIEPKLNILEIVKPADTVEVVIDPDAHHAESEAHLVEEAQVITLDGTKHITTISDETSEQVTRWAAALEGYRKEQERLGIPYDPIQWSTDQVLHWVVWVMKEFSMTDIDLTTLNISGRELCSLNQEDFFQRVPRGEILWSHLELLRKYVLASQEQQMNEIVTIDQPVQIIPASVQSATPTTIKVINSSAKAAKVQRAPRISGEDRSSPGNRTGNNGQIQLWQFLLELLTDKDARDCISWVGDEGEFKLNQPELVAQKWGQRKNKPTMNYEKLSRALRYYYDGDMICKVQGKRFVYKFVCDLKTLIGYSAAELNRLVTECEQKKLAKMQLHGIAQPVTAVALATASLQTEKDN
# How it was run: as §1
# ERG = target: T4, ERG (Homo sapiens, UniProt P11308 1-479)
# T4 sequence: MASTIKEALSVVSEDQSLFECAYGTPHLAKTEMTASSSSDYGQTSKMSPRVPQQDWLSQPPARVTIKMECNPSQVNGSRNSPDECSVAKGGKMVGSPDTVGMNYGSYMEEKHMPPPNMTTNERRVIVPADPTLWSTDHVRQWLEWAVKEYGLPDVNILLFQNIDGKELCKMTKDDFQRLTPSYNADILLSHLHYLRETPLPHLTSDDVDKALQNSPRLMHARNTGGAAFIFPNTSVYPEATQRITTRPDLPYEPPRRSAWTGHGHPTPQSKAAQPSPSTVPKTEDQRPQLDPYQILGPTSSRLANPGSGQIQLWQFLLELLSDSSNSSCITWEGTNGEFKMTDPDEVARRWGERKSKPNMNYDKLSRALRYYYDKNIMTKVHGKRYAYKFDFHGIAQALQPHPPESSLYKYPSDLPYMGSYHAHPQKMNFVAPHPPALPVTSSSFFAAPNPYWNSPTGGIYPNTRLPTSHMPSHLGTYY
# How it was run: as §1
# ELF1 = ELF1 (Homo sapiens, UniProt P32519 1-619)
# Sequence of ELF1 (P32519 whole entry): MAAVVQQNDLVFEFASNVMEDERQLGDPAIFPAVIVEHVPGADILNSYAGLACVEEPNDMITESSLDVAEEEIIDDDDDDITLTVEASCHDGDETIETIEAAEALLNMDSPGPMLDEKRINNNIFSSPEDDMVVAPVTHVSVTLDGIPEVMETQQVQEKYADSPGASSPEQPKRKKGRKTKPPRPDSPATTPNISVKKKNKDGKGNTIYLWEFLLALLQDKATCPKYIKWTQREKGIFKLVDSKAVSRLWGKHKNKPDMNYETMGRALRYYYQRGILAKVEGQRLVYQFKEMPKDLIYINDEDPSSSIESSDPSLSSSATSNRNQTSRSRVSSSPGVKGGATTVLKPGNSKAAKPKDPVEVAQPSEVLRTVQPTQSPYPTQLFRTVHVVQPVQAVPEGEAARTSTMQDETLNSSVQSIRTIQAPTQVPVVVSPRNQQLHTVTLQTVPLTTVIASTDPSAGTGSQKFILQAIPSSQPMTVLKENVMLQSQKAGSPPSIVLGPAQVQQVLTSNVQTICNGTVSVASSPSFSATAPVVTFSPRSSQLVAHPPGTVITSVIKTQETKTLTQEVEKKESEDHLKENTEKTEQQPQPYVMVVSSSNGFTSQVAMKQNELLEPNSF
# How it was run: as §1
# EHF = target: T5, EHF (Homo sapiens, UniProt Q9NZC4 1-300)
# T5 sequence: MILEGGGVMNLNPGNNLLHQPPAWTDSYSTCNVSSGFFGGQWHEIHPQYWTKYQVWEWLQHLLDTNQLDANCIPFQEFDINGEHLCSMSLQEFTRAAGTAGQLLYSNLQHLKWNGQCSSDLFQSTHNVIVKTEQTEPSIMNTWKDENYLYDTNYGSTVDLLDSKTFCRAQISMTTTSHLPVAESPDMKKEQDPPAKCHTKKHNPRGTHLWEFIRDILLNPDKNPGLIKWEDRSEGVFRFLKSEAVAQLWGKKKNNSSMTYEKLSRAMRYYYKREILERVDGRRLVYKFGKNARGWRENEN
# How it was run: as §1
# SPI1 = SPI1 (Homo sapiens, UniProt P17947 1-270)
# How it was run: as §1
# SPIB = SPIB (Homo sapiens, UniProt Q01892 1-262)
# Sequence of SPIB (Q01892 whole entry): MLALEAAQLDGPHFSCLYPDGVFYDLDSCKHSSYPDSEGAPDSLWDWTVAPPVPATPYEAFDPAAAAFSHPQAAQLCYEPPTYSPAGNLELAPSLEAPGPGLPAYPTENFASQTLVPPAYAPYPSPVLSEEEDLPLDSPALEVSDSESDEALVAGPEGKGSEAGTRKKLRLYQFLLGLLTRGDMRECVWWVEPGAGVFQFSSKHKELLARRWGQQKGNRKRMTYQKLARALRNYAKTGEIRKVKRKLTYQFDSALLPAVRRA
# How it was run: as §1
# ELK3 = target: T6, ELK3 (Homo sapiens, UniProt P41970 1-407)
# T6 sequence: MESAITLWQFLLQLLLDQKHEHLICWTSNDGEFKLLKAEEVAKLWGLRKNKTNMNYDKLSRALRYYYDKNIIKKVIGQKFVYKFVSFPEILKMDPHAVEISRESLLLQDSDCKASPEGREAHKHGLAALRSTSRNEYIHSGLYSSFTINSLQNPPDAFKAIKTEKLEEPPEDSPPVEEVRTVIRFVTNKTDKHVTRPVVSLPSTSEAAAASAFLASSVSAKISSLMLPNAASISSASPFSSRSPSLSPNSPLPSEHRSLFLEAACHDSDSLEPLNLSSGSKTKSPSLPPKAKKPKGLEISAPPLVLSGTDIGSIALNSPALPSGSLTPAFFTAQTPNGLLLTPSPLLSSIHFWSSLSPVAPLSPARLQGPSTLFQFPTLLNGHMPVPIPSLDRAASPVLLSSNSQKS
# How it was run: as §1
# FEV = target: T7, FEV (Homo sapiens, UniProt Q99581 1-238)
# T7 sequence: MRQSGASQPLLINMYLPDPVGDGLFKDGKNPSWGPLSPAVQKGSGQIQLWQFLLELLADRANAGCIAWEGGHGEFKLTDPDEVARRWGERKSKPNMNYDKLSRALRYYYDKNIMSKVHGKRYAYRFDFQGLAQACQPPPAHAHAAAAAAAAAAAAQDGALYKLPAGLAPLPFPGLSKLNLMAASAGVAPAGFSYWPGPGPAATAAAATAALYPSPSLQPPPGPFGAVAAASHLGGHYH
# How it was run: as §1
# ETV5 = ETV5 (Homo sapiens, UniProt P41161 1-510)
# Sequence of ETV5 (P41161 whole entry): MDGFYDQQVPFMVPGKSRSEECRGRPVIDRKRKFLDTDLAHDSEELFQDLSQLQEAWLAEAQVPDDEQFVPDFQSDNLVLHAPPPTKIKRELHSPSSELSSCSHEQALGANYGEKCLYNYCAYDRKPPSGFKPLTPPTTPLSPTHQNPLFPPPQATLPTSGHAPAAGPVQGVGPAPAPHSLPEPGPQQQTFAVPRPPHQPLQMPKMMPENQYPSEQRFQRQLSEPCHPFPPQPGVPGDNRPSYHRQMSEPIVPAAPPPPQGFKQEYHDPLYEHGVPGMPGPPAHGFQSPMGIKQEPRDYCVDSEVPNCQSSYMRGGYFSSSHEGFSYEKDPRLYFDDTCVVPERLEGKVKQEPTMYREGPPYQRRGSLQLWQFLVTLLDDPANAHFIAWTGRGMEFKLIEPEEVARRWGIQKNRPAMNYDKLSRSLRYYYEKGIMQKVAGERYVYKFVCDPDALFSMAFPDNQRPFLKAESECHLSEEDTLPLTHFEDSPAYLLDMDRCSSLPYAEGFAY
# How it was run: as §1
# SPIC = target: T8, SPIC (Homo sapiens, UniProt Q8N5J4 1-248)
# T8 sequence: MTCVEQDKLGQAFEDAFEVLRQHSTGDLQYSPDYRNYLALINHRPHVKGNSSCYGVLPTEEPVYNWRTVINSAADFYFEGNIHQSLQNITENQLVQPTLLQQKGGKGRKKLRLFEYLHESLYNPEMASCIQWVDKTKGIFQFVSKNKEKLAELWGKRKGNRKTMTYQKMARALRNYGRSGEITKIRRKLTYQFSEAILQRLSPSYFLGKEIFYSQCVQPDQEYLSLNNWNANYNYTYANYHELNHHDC
# How it was run: as §1
# ELF4 = ELF4 (Homo sapiens, UniProt Q99607 1-663)
# Sequence of ELF4 (Q99607 whole entry): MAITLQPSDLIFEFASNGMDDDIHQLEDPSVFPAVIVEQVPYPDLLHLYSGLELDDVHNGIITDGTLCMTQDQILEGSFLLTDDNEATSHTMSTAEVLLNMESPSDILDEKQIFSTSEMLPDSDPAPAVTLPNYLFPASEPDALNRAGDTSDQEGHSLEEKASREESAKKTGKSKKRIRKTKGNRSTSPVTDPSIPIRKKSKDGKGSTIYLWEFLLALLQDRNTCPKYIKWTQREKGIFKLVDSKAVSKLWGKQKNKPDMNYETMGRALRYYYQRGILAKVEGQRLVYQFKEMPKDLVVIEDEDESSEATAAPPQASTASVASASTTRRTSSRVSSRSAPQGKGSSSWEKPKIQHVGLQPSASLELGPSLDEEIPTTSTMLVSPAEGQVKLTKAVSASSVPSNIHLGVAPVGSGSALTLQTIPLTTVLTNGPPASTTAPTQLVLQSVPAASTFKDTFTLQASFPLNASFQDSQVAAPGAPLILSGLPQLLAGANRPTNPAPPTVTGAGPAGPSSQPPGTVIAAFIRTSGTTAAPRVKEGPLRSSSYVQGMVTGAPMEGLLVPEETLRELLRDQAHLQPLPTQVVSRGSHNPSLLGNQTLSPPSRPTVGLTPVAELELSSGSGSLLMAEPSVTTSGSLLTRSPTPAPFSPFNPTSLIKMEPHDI
# How it was run: as §1
# ELK4 = target: T9, ELK4 (Homo sapiens, UniProt P28324-2 1-405)
# T9 sequence: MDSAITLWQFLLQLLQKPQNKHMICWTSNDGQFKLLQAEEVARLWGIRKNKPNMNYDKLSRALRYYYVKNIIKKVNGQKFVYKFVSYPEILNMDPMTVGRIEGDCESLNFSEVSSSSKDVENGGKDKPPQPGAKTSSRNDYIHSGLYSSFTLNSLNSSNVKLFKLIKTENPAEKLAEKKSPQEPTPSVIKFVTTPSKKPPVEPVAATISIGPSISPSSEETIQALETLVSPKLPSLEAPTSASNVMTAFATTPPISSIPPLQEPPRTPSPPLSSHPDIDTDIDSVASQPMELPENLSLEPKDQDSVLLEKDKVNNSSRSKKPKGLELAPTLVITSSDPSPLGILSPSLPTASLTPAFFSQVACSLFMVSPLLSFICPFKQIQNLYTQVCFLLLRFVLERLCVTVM
# How it was run: as §1
# ETV2 = target: T10, ETV2 (Homo sapiens, UniProt O00321 1-342)
# T10 sequence: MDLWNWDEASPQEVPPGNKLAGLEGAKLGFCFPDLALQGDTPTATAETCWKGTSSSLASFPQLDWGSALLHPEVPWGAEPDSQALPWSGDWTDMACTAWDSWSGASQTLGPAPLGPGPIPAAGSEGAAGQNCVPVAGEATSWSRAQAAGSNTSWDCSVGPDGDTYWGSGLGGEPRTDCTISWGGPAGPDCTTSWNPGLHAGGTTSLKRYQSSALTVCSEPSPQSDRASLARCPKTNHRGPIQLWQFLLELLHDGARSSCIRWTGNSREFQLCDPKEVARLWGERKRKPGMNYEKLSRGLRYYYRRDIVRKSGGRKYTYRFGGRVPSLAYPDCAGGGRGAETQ
# How it was run: as §1
# ELF3 = target: T11, ELF3 (Homo sapiens, UniProt P78545 1-371)
# T11 sequence: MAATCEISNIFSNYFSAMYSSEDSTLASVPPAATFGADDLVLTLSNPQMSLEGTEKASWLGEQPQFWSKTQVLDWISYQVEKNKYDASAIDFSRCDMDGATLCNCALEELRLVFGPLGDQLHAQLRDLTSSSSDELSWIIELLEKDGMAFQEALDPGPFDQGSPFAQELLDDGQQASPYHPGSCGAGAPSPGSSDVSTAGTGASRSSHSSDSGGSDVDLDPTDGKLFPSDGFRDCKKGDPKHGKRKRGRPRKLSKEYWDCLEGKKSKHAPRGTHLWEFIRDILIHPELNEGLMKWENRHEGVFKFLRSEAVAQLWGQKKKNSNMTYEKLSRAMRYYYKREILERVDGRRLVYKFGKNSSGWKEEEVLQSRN
# How it was run: as §1
# ETV1 = ETV1 (Homo sapiens, UniProt P50549 1-477)
# Sequence of ETV1 (P50549 whole entry): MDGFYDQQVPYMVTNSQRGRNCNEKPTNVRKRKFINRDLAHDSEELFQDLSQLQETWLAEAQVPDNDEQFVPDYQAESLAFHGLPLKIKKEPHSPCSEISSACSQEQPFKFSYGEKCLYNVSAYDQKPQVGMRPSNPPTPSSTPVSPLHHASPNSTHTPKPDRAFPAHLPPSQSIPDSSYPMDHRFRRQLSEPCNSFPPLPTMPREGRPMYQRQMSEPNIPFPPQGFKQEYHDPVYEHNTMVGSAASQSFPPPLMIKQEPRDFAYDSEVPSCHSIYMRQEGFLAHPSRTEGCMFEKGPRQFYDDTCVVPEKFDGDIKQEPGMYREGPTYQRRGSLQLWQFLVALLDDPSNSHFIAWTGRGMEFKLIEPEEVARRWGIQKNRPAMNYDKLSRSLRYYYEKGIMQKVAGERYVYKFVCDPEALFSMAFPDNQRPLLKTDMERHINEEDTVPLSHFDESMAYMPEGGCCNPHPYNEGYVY
# How it was run: as §1
# CRX = CRX (Homo sapiens, UniProt O43186 1-299)
# Sequence of CRX (O43186 whole entry): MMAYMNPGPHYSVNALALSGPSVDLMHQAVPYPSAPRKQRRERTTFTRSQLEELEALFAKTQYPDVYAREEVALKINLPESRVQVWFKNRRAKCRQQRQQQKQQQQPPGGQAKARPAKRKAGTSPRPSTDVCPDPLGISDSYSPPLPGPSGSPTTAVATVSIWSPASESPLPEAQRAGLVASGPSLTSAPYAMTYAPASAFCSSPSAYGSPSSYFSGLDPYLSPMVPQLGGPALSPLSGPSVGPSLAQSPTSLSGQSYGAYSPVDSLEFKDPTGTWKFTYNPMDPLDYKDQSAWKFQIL
# How it was run: as §1
Sequence,binding signal (FLI1),binding signal (ELK1),binding signal (GABPA),binding signal (ERG),binding signal (ELF1),binding signal (EHF),binding signal (SPI1),binding signal (SPIB),binding signal (ELK3),binding signal (FEV),binding signal (ETV5),binding signal (SPIC),binding signal (ELF4),binding signal (ELK4),binding signal (ETV2),binding signal (ELF3),binding signal (ETV1),binding signal (CRX)
GGTTTG,"1.18 fold enrichment (6-mer frequency, TF over GST control)","1.15 fold enrichment (6-mer frequency, TF over GST control)","1.24 fold enrichment (6-mer frequency, TF over GST control)","1.13 fold enrichment (6-mer frequency, TF over GST control)","1.19 fold enrichment (6-mer frequency, TF over GST control)","1.22 fold enrichment (6-mer frequency, TF over GST control)","1.06 fold enrichment (6-mer frequency, TF over GST control)","1.01 fold enrichment (6-mer frequency, TF over GST control)","1.2 fold enrichment (6-mer frequency, TF over GST control)","1.12 fold enrichment (6-mer frequency, TF over GST control)","1.02 fold enrichment (6-mer frequency, TF over GST control)","1.27 fold enrichment (6-mer frequency, TF over GST control)","1.12 fold enrichment (6-mer frequency, TF over GST control)","1.26 fold enrichment (6-mer frequency, TF over GST control)","1.05 fold enrichment (6-mer frequency, TF over GST control)","1.09 fold enrichment (6-mer frequency, TF over GST control)","1.14 fold enrichment (6-mer frequency, TF over GST control)",–
AAGTCA,"1.18 fold enrichment (6-mer frequency, TF over GST control)","1.24 fold enrichment (6-mer frequency, TF over GST control)","1.15 fold enrichment (6-mer frequency, TF over GST control)","1.26 fold enrichment (6-mer frequency, TF over GST control)","1.17 fold enrichment (6-mer frequency, TF over GST control)","1.15 fold enrichment (6-mer frequency, TF over GST control)","1.3 fold enrichment (6-mer frequency, TF over GST control)","1.11 fold enrichment (6-mer frequency, TF over GST control)","1.28 fold enrichment (6-mer frequency, TF over GST control)","1.17 fold enrichment (6-mer frequency, TF over GST control)","1.23 fold enrichment (6-mer frequency, TF over GST control)","1.1 fold enrichment (6-mer frequency, TF over GST control)","1.22 fold enrichment (6-mer frequency, TF over GST control)","1.18 fold enrichment (6-mer frequency, TF over GST control)","1.21 fold enrichment (6-mer frequency, TF over GST control)","1.21 fold enrichment (6-mer frequency, TF over GST control)","1.3 fold enrichment (6-mer frequency, TF over GST control)","1.03 fold enrichment (6-mer frequency, TF over GST control)"
